Active and inactive are the calls of the source. Rule for the calls: active = hit-call score of the fitted dose curve at least 0.9, where 1 is the maximum; inactive = score below 0.9.
read-out: Interleukin-8 (IL8), CXCL8 (gene 3576); assay: BSK_SAg_IL8: BioMAP Diversity Plus: SAg Assay for Interleukin-8 (IL8) Biomarker Activity (AID 2283094); conditions: primary human HUVEC with PBMC; actives raise or lower the signal
Procedure: BSK_SAg is a cell-based, multiplexed-readout assay that uses umbilical vein endothelium and peripheral blood mononuclear cells, a human vascular primary cell co-culture, with measurements taken at 24 hours after chemical dosing in a 96-well plate.BSK_SAg_IL8 is an assay component measured in the BSK_SAg assay. It measures IL-8 antibody related to regulation of gene expression using ELISA technology.Data from the assay component BSK_SAg_IL8 was analyzed into 1 assay endpoint. This assay endpoint, BSK_SAg_IL8, was analyzed with bidirectional fitting relative to DMSO as the negative control and baseline of activity. Using a type of binding reporter, gain or loss-of-signal activity can be used to understand changes in the signaling as they relate to the gene CXCL8. Furthermore, this assay endpoint can be referred to as a primary readout, because this assay has produced multiple assay endpoints where this one serves a signaling function. To generalize the intended target to other relatable targets, this assay endpoint is annotated to the cytokine intended target family, where the subfamily is interleukins.
The levels of cell surface (or secreted, indicated by the prefix "s") biomarker endpoints were measured by ELISA. Overt cytotoxicity to cells in confluent adherent cultures (all systems other than the BT system) was assessed by measuring total protein levels using sulforhodamine B (SRB) staining in parallel cultures at the time of biomarker measurements, indicated as SRB endpoints. For proliferation assays for adherent cell types, individual cell types are cultured at sub-confluence and relative cell numbers quantified by SRB staining at time points optimized for each system (48 h: 3C and CASM3C systems; 72 h: BT and HDF3CGF systems; 96 h: SAg system). SRB was performed by staining cells with 0.1% SRB after fixation with 10% TCA and reading wells at 560 nm.Viability and proliferation of PBMC (T cells) was quantified by Alamar Blue reduction for the SAg and BT systems. For PBMC viability (referred to as PBMC Cytotoxicity within the assay endpoint names), cells were plated (75,000/well in a 96-well plate) and then chemical samples added for 1 h before addition of activators, SEB and TSST-1 (20 ng/mL final concentration each). Cells were incubated for 90 h. Then, Alamar Blue (20 uL/well) (Invitrogen, Cat DAL1100) was added for 6 h, and the plates were read with a fluorescence microplate reader at 546/580 nm (excitation/emission). For PBMC proliferation, cells were plated and activated as above but incubated for only 16 h prior to addition of Alamar Blue. Plates were read after 6 h.

Row | Compound | outcome | AC50
1 | CCCCC(CC)C(=O)OCCOCCOCCOC(=O)C(CC)CCCC (stereo not given) | inactive | 
2 | CCN(CC)C(=S)SSC(=S)N(CC)CC |  | 32.5 µM (active)
3 | Nc1ccn([C@@H]2O[C@H](CO)[C@@H](O)[C@@H]2O)c(=O)n1 | inactive | 
4 | NNC(=O)c1ccncc1 | inactive | 
5 | c1ccc2c(c1)-c1cccc3c1c-2cc1ccccc13 | inactive | 
6 | OC[C@H]1O[C@@H]2O[C@H]3[C@H](O)[C@@H](O)[C@@H](O[C@H]4[C@H](O)[C@@H](O)[C@@H](O[C@H]5[C@H](O)[C@@H](O)[C@@H](O[C@H]6[C@H](O)[C@@H](O)[C@@H](O[C@H]7[C@H](O)[C@@H](O)[C@@H](O[C@H]1[C@H](O)[C@H]2O)O[C@@H]7CO)O[C@@H]6CO)O[C@@H]5CO)O[C@@H]4CO)O[C@@H]3CO | inactive | 
7 | CCCCOC(=O)c1ccccc1 | inactive | 
8 | NC(=O)N1c2ccccc2C=Cc2ccccc21 | inactive | 
9 | C[C@@H](Oc1ccc(CNC(=O)c2cccnc2Oc2ccc3c(c2)OCO3)c(F)c1)C(=O)O | inactive | 
10 | CCc1cccc(CC)c1N | inactive | 
11 | Cn1c(=O)c2[nH]cnc2n(C)c1=O | inactive | 
12 | NCC(F)(F)C(F)(F)C(F)(F)C(F)(F)F | inactive | 
13 | c1ccc(C(O[C@@H]2CCCN(CCc3ccc4c(c3)OCO4)C2)c2ccccc2)cc1 |  | 14.1 µM (active)
14 | OCC(CO)(CO)CO | inactive | 
15 | Cc1nc(-c2ccccn2)ncc1C(=O)Nn1cc(C)c2cc(F)ccc21 | inactive | 
16 | NC(=O)N(O)[C@@H]1COc2cc(OCc3ccccc3)ccc21 | inactive | 
17 | O=c1[nH]cnc2c1ncn2[C@H]1CC[C@@H](CO)O1 | inactive | 
18 | CC1(C)C(=O)N(Cl)C(=O)N1Cl | inactive | 
19 | S=P(N1CC1)(N1CC1)N1CC1 | inactive | 
20 | CC(C)c1nnc2ccc(-c3ocnc3-c3cc(F)ccc3F)cn12 |  | 1.27 µM (active)

Row | Compound | outcome | AC50
21 | C=CCc1cc(S(=O)(=O)c2ccc(O)c(CC=C)c2)ccc1O |  | 11.4 µM (active)
22 | CC[C@H](C)C(=O)O[C@H]1C[C@H](O)C=C2C=C[C@H](C)[C@H](CC[C@@H](O)C[C@@H](O)CC(=O)O)[C@H]21 |  | 11.9 µM (active)
23 | C=CN1CCCC1=O | inactive | 
24 | CCCCN1C(=O)[C@@H]([C@H](O)C2CCCCC2)NC(=O)C12CCN(Cc1ccc(Oc3ccc(C(=O)O)cc3)cc1)CC2 | inactive | 
25 | CC(C)C(=O)Nc1ccc([N+](=O)[O-])c(C(F)(F)F)c1 | inactive | 
26 | OC(O)(C(F)C(O)(O)C(F)(F)F)C(F)(F)F | inactive | 
27 | O=C(O)c1cccc(C(=O)O)c1 | inactive | 
28 | NC(N)=O | inactive | 
29 | OCCC(F)(F)C(F)(F)C(F)(F)C(F)(F)F | inactive | 
30 | O=S(=O)(O)CCC(F)(F)C(F)(F)C(F)(F)C(F)(F)C(F)(F)C(F)(F)F | inactive | 
31 | CCCCCCCCCCCCCCO |  | 31.8 µM (active)
32 | CCOC(N)=O | inactive | 
33 | Cn1cc[nH]c1=S | inactive | 
34 | CCCc1ccccc1 | inactive | 
35 | Cc1cccc(O)c1C | inactive | 
36 | OCc1ccccc1 | inactive | 
37 | O=C(O)[C@H](O)[C@@H](O)C(=O)O | inactive | 
38 | O=C(O)c1cccc(C[C@@H]2COc3ccc(OCc4nc5cc(F)ccc5s4)cc3[C@@H]2O)c1 | inactive | 
39 | OC[C@H]1O[C@@](CO)(O[C@H]2O[C@H](CO)[C@@H](O)[C@H](O)[C@H]2O)[C@@H](O)[C@@H]1O | inactive | 
40 | FC(F)=C(F)C(F)(F)C(F)(F)C(F)(F)C(F)(F)C(F)(F)C(F)(F)F | inactive | 
